The values below come from PubChem BioAssay (Tox21).

Active and inactive are the calls of the source. The call rests on the fitted dose curve; in most records, active means well fitted curve in the direction sought with a large enough effect in the repeat runs; inconclusive means weak or mixed curves; inactive means flat fitted curve, though single readings scatter.
On the % scale 0 is the no-effect control and ±100 the full control effect.

The nature of this test: qHTS assay to test for compound auto fluorescence at 535 nm (green) in HEK293 cell free culture (AID 720682). Particulars: cell-free medium, green autofluorescence 485/535 nm, stronger effect = higher value; series mostly up to 91.3 µM; activity change: at the top concentration. The text has this: U.S. Tox21 Program National Center for Advancing Translational Sciences [NCATS] NIH Chemical Genomics Center [NCGC] U.S. Environmental Protection Agency [EPA] National Institutes of Environmental Health Sciences [NIEHS] National Toxicology Program [NTP] U.S. Food and Drug Administration [FDA] Tox21 Assay Overview: Compound auto fluorescence often interferes with screening of the compound library against various biological targets and signaling pathways. Some of these compounds may have fluorophoric properties. Such properties may interfere with the assay outputs resulting in false positives and/or negatives. To decrease such complications and ensure the compound activities are relevant in terms of biological response, the Tox21 10K compound library was screened for auto fluorescence. From the fluorophores used as reporter signals in our screening assays, the auto fluorescence equivalencies of compounds against three fluorophores have been evaluated: Triamterene, Fluorescein and Rose Bengal sodium for blue, green and red fluorescence, respectively. The fluorescence intensities were measured using Excitation/Emission wavelengths at 405/460nm, 485/535nm and 540/590nm for blue, green and red labels, respectively. This assay includes the green fluorescence data.
Tox21 Assay Protocol Summary: 5 uL of culture medium (DMEM containing 10% FBS) per well was dispensed into black wall/clear bottom 1536-well plates using a Multidrop Combi Dispenser (ThermoFisher Scientific, Waltham, MA). After 23 nL compound or DMSO vehicle was transferred into assay plate by a pintool work station (Kalypsys, San Diego, CA), fluorescence intensities in the assay plates were measured by an Envision (PerkinElmer, Shelton, CT) plate reader using three labels for measuring blue, green and red fluorescence at […] 460, 535 and 590nm respectively.
For the molecule `CCOc1nc(C(Cl)(Cl)Cl)ns1`, the “activity change” value is -0.24% (inactive).

With `Nc1cnn(-c2ccccc2)c(=O)c1Cl`, the “activity change” value was -0.211% (inactive). Consider `C[C@H]1CCC[C@H](O)CCCCCc2cc(O)cc(O)c2C(=O)O1`, for which the outcome was inactive. As for `C=C(C)[C@@H]1CC=C(C=O)CC1`, the “activity change” value is 0.108% (inactive). Same read-out and setting: for `CCOC(=O)NC(=S)Nc1ccccc1NC(=S)NC(=O)OCC` the value was 0.0137% (inactive); for `O=P(O)(Oc1ccccc1)Oc1ccccc1`, 0.026% (inactive); for `COc1ccc(C(=O)N2CCCC2=O)cc1`, -0.033% [at 46 µM] (inactive). Consider `NC1=NC(=O)C(c2ccccc2)O1` (stereo not given), for which the “activity change” value was 0.067% [at 46 µM] (inactive).

Consider `ClCC(Cl)(Cl)Cl`, for which the “activity change” value is 0.0758% [at 95.7 µM] (inactive).

As to `O=c1oc2ccccc2c(O)c1C1CCCc2ccccc21` (stereo not given), the “activity change” value is -0.0742% (inactive).

Regarding `CN(C)CCc1ccc(O)cc1`, the “activity change” value was 0.0263% [at 46 µM] (inactive). As to `CC(C)CP(=S)(S)CC(C)C`, the “activity change” value was -0.0247% (inactive). Same read-out and setting: next, `O=C(Nc1ccccc1)c1ccccc1I`: -0.008% (inactive); `O=CNC(N1CCN(C(NC=O)C(Cl)(Cl)Cl)CC1)C(Cl)(Cl)Cl` (stereo not given): 0.0622% (inactive); `Cc1ccccc1CO[C@@H]1C[C@@]2(C(C)C)CC[C@]1(C)O2`: 0.0334% (inactive). As to `CCC(=O)c1ccccc1`, the “activity change” value was -0.0219% (inactive). Still for that read-out and setting: for `C[C@]12CC[C@H]3[C@@H](CC=C4C[C@@H](O)CC[C@@]43C)[C@@H]1CC[C@@H]2O` the value was -0.109% [at 46 µM] (inactive); for `CC1CCCCC1NC(=O)Nc1ccccc1` (stereo not given), 0.0256% (inactive).

Turning to `CSc1ccc(C(=O)C(C)(C)N2CCOCC2)cc1`, the “activity change” value is -0.015% (inactive). With `Cc1nnc2n1-c1sc(CCC(=O)N3CCOCC3)cc1C(c1ccccc1Cl)=NC2`, the call was inactive. On the same count and under the same terms, for `CCC1(c2ccccc2)C(=O)NC(=O)NC1=O` the value was “inactive”.

As to `O=[N+]([O-])c1cccc2c([N+](=O)[O-])cccc12`, the “activity change” value was 0.0381% (inactive). In the case of `O=[N+]([O-])c1cccc2cccnc12`, the “activity change” value is -0.0074% [at 95.7 µM] (inactive).

Consider `CNCC(=O)c1ccc(O)c(O)c1`, for which the “activity change” value is 0.0108% [at 46 µM] (inactive). Still for that read-out and setting: next, `CCCCN(CCCCO)N=O`: -0.0096% (inactive). On the same count and under the same terms, for `CC1(C)CON(Cc2ccccc2Cl)C1=O` the value was -0.0158% (inactive); for `CCCCc1ccc(O)cc1`, -0.0062% (inactive); for `N#CCNCC#N`, 0.104% (inactive).

`COC(=O)c1ccccc1S(=O)(=O)NC(=O)Nc1nc(C)cc(C)n1`: the “activity change” value is -0.0165% (inactive). For `O=C1CN=C(c2ccccc2)c2cc([N+](=O)[O-])ccc2N1`, the “activity change” value is 0.0124% [at 46 µM] (inactive).

For `C1CCC(C2CCCCC2)CC1`, the “activity change” value is 0.0507% (inactive). For the molecule `CCOC(=O)/C=C(C)/C=C/C[C@@H](C)CCCC(C)C`, the molecule was classed as inactive.

Regarding `NC(=S)C(N)=S`, the “activity change” value was 0.0428% (inactive).

Take `CN1C[C@@H](NS(=O)(=O)N(C)C)C[C@@H]2c3cccc4c3c(cn4C)C[C@H]21`: the “activity change” value is -0.0418% [at 46 µM] (inactive). Turning to `CCN(CC)C(=O)[C@@H]1C=C2c3cccc4[nH]cc(c34)C[C@H]2N(C)C1`, the outcome was inactive. As for `C(CCOCC1CO1)COCC1CO1` (stereo not given), the “activity change” value is 0.0399% (inactive).

Consider `CN1CCN(C(=O)O[C@H]2c3nccnc3C(=O)N2c2ccc(Cl)cn2)CC1`, for which the “activity change” value is 0.0919% [at 46 µM] (inactive).

For `O=C(N[C@H]1CN2CCC1CC2)c1cc2ccoc2cn1`, the “activity change” value was -0.0555% (inactive). On the same count and under the same terms, for `O=C(Nc1ccccc1)N(Cc1ccc(Cl)cc1)C1CCCC1` the value was -0.0221% (inactive); for `CCOP(=S)(OCC)SCSP(=S)(OCC)OCC`, 0.0095% (inactive).
